Source: PubChem BioAssay (EPA / NIEHS)
Records with an inconclusive call do not appear. Active and inactive are the calls of the source. How the source made its calls, unless noted: active means hit-call score of the fitted dose curve at least 0.9, where 1 is the maximum; inactive means score below 0.9.

What was measured:
[1] = CCTE_Shafer_MEA_acute_burst_number: CCTE's Neural Acute Assay for Single-Electrode Bursts, Shafer Lab (AID 2284013)
Summary of the method: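 Percent change in single-electrode burst number per well, from 40-min recordings taken before and after adding compound (0.03-40 uM) to primary rat cortical neurons on MEA plates at DIV 13 or 15, 37 C.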

[2] = CCTE_Shafer_MEA_acute_burst_duration_mean: CCTE's Neural Acute Assay for Mean Burst Duration, Shafer Lab (AID 2284014);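 further: hits are decreases in mean burst duration relative to DMSO controls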
Summary of the method: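 Rat cortical cultures, DIV 13/15; 40 min baseline, then 40 min with compound (0.03-40 uM), 37 C. Spikes: 300-5000 Hz band-pass, 8x rms threshold. Read-out: % change in mean single-electrode burst duration, DMSO-referenced, loss direction.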

[3] = CCTE_Shafer_MEA_acute_per_burst_spike_number_mean: CCTE's Neural Acute Assay for Average Number of Spikes Per Burst, Shafer Lab (AID 2284015);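 further: hits are decreases in mean spikes per burst versus baseline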
Summary of the method: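 We recorded spontaneous network firing of rat cortical neurons for 40 min before and 40 min during exposure to compound at 0.03-40 uM, at 37 C. Spikes were detected adaptively at 8x rms noise, and the change in average spikes per burst was fitted against DMSO.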

[4] = CCTE_Shafer_MEA_acute_interburst_interval_mean: CCTE's Neural Acute Assay for Mean Interburst Interval, Shafer Lab (AID 2284016);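 further: percent change of mean interburst interval versus each well's own pre-dose baseline; curves fitted for decrease in interburst interval relative to DMSO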
Summary of the method: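 MEA recording of spontaneous network bursting in primary rat cortical cultures; mean interburst interval was compared before and after a 40-min compound exposure (0.03-40 uM) and expressed as percent change, relative to DMSO.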

[5] = CCTE_Shafer_MEA_acute_burst_percentage_mean: CCTE's Neural Acute Assay for Percentage of Spikes in a Burst, Shafer Lab (AID 2284017);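 on AC50: curve fitted for loss of signal so potency reflects decreased burst percentage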
Summary of the method: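 Compounds were tested at 0.03-40 uM on primary rat cortical neuron networks grown over microelectrodes, with at least three wells per compound. Spontaneous firing was recorded for 40 min before and 40 min after dosing, and the change in burst percentage was computed per well.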

[6] = CCTE_Shafer_MEA_acute_burst_percentage_std: CCTE's Neural Acute Assay for Standard Deviation of Burst Percentage, Shafer Lab (AID 2284018);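 further: fitted in the negative direction so actives lower burst percentage SD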
Summary of the method: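 Rat primary cortical neurons on 48-well MEAs, DIV 13 or 15, 37 C. 40-min baseline then 40-min recording with compound (0.03-40 uM); well-level SD of per-electrode burst spike percentage, expressed as percent change from baseline.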

[7] = CCTE_Shafer_MEA_acute_per_network_burst_spike_number_std: CCTE's Neural Acute Assay for Standard Deviation of Number of Spikes in a Network Burst, Shafer Lab (AID 2284020);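 further: fitted for decrease in spike-number SD versus DMSO so actives lower it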
Summary of the method: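 Rat cortical cultures, DIV 13/15, 37 C; 20-min stabilisation, 40-min baseline, compound 0.03-40 uM, 40-min re-record. Spikes detected at 8x rms noise (300-5000 Hz band-pass). Readout: % change from baseline in per-burst spike-number SD.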

[8] = CCTE_Shafer_MEA_acute_network_burst_percentage: CCTE's Neural Acute Assay for Percentage of Network Bursts, Shafer Lab (AID 2284022);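 further: curves fitted for loss so actives lower network burst percentage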
Summary of the method: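 Rat cortical cultures, DIV 13/15; 20 min equilibration, 40 min baseline, compound 0.03-40 uM, 40 min recording, 37 C. Spikes: 300-5000 Hz band-pass, threshold 8x rms noise. Readout: % change in network-burst spike fraction; loss direction vs DMSO.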

[9] = CCTE_Shafer_MEA_acute_cross_correlation_area: CCTE's Neural Acute Assay for Area of Cross Correlation, Shafer Lab (AID 2284024);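 further: area under pooled inter-electrode spike cross-correlation near zero lag as percent change from own baseline; curves fitted for loss of cross-correlation area so actives lower synchrony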
Summary of the method: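 Rat cortical cultures, DIV 13/15, MEA; spikes detected at 8x rms noise (300-5000 Hz band-pass). Compound 0.03-40 uM, ≥3 wells each. Readout: % change in pooled inter-electrode cross-correlation area vs own baseline; DMSO negative control.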

[10] = CCTE_Shafer_MEA_acute_cross_correlation_HWHM: CCTE's Neural Acute Assay for Cross Correlation at Half Width at Half Maximum, Shafer Lab (AID 2284026);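 further: percent change per well from pre-dose baseline in spike cross-correlogram half width; hits are a decrease in cross-correlogram half width relative to DMSO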
Summary of the method: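 Read-out: half width at half maximum of action-potential cross-correlogram, percent change versus pre-treatment baseline, fitted in loss direction against DMSO. Rat cortical cultures, DIV 13 or 15, dosed 0.03-40 uM, 40-min recordings at 37 C.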

[11] = CCTE_Shafer_MEA_acute_synchrony_index: CCTE's Neural Acute Assay for Synchrony, Shafer Lab (AID 2284027);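 further: network synchrony index of spontaneous spiking in primary rat cortical neurons on MEAs; fitted for loss of signal so actives lower synchrony relative to DMSO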
Summary of the method: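 The synchrony index is taken as percent change per well between a 40 min baseline and a 40 min recording with compound (0.03–40 uM), at 37C. Rat cortical cultures on multiwell MEAs at DIV 13 or 15, spike threshold 8× rms noise.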

[12] = CCTE_Shafer_MEA_dev_firing_rate_mean: CCTE's Neural Network Formation Assay for Mean Firing Rate, Shafer Lab (AID 2284031);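 further: curve fitted for loss of firing so AC50 reflects decreased mean firing rate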
Summary of the method: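 Spike frequency (spikes/recording length, averaged over active electrodes) was recorded on days 5, 7, 9 and 12 and collapsed to AUC; rat cortical cultures received compound continuously over 12 days of network development.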

[13] = CCTE_Shafer_MEA_dev_per_burst_spike_percent: CCTE's Neural Network Formation Assay for Percent of Spikes in a Burst, Shafer Lab (AID 2284032);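 further: fitted as a decrease in burst spike percentage below DMSO baseline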
Summary of the method: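 Value is trapezoidal AUC over recordings on days 5, 7, 9 and 12 of the well-mean fraction of spikes falling in single-electrode bursts; rat cortical cultures exposed continuously from plating, treatment renewed DIV 5 and 9, fitted downward against DMSO.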

[14] = target: Estrogen receptor (Homo sapiens) (UniProt P03372); experiment: CCTE_Deisenroth_AIME_384WELL_LUC_Active: CCTE's 384-well Estrogen Receptor Transactivation Assay with AIME metabolic competence (ERTA luciferase; metabolism positive), Deisenroth Lab (AID 2284030; active means hit-call score of the fitted dose curve at least 0.9, where 1 is the maximum)
Sequence of Estrogen receptor (Homo sapiens) (P03372 whole entry, looked up): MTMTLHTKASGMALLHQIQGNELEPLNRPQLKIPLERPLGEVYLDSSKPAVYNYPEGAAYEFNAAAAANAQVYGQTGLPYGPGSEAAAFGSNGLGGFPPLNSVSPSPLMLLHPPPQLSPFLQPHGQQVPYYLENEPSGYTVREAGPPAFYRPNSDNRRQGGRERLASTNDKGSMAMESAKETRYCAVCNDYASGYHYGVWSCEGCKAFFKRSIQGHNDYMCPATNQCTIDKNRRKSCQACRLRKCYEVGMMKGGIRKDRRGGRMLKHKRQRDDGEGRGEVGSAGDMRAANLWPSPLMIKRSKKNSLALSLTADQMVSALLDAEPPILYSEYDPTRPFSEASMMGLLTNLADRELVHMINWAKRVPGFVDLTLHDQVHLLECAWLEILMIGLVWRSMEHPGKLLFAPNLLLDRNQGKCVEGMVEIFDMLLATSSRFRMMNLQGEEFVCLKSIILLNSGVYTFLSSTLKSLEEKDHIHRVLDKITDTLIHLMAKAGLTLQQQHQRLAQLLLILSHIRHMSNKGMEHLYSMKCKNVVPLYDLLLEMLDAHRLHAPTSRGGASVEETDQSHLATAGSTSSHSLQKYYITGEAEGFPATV
Summary of the method: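 Readout: bioluminescent luciferase induction in VM7Luc4E2 cells 24 hour after receiving medium from a 2 h rat hepatic S9 (induced, alginate microsphere) metabolism step. Concentrations 0.002 - 200 uM; activity scaled to 17beta-estradiol positive control.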

[15] = CCTE_Deisenroth_AIME_384WELL_CTox_Active: Cytotoxicity Assessment (CTOX) in CCTE's 384-well Estrogen Receptor Transactivation Assay with AIME metabolic competence (metabolism positive), Deisenroth Lab (AID 2284037; active means hit-call score of the fitted dose curve at least 0.9, where 1 is the maximum;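 further: chemicals first conditioned 2 h by alginate-bound induced rat liver S9 before cells; activity means signal loss indicating cell death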)
Summary of the method: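 Chemicals pre-incubated 2 hours with alginate-immobilised phenobarbital/beta-naphthoflavone-induced male Sprague Dawley rat liver S9, then conditioned medium applied 24 hour to VM7Luc4E2 cells. Viability by fluorogenic protease substrate; 10-point series 0.002 - 200 uM.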

[16] = target: Estrogen receptor (Homo sapiens) (UniProt P03372); experiment: CCTE_Deisenroth_AIME_384WELL_LUC_Inactive: CCTE's 384-well Estrogen Receptor Transactivation Assay without AIME metabolic competence (ERTA luciferase; metabolism negative), Deisenroth Lab (AID 2284038; active means hit-call score of the fitted dose curve at least 0.9, where 1 is the maximum;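 further: VM7Luc4E2 breast cells given medium preincubated 2 h with S9-free microspheres; hits raise estrogen receptor luciferase signal so potencies reflect agonists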)
Summary of the method: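 VM7Luc4E2 ER transactivation, luciferase bioluminescence after 24 h, using medium pre-incubated 2 h with S9-free alginate microspheres. Concentrations 0.002–200 uM; gain of signal fitted relative to 17beta-estradiol.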

## COc1ccc(OC(F)(F)F)cc1CN[C@H]1CCCN[C@H]1c1ccccc1
[1]
  AC50: 1.89 µM (active)
[2]
  outcome: inactive
[3]
  AC50: 5 µM (active)
[4]
  AC50: 7.18 µM (active)
[5]
  AC50: 4.59 µM (active)
[6]
  AC50: 4.15 µM (active)
[7]
  AC50: 2.75 µM (active)
[8]
  AC50: 3.09 µM (active)
[9]
  outcome: inactive
[10]
  AC50: 3.09 µM (active)
[11]
  outcome: inactive

## CN(C)CCCN1c2ccccc2Sc2ccc(Cl)cc21
[1]
  outcome: inactive
[2]
  outcome: inactive
[3]
  outcome: inactive
[4]
  outcome: inactive
[5]
  AC50: 33.2 µM (active)
[6]
  AC50: 31.6 µM (active)
[7]
  outcome: inactive
[8]
  outcome: inactive
[10]
  AC50: 31.5 µM (active)
[11]
  AC50: 32.2 µM (active)
[12]
  AC50: 3.43 µM (active)
[13]
  AC50: 6.1 µM (active)

## COC(=O)[C@H]1[C@H]2C[C@@H]3c4[nH]c5cc(OC)ccc5c4CCN3C[C@H]2C[C@@H](OC(=O)c2cc(OC)c(OC)c(OC)c2)[C@@H]1OC
[1]
  AC50: 0.82 µM (active)
[2]
  outcome: inactive
[3]
  AC50: 0.582 µM (active)
[4]
  AC50: 4.18 µM (active)
[5]
  AC50: 34.3 µM (active)
[6]
  outcome: inactive
[7]
  AC50: 20 µM (active)
[8]
  outcome: inactive
[9]
  outcome: inactive
[10]
  AC50: 20 µM (active)
[11]
  AC50: 4.97 µM (active)
[12]
  AC50: 2.8 µM (active)
[13]
  AC50: 5.76 µM (active)

## O=C1OC(c2ccc(O)cc2)(c2ccc(O)cc2)c2ccccc21
[1]
  outcome: inactive
[2]
  outcome: inactive
[3]
  outcome: inactive
[4]
  outcome: inactive
[5]
  AC50: 24.6 µM (active)
[6]
  outcome: inactive
[7]
  AC50: 20 µM (active)
[8]
  AC50: 31 µM (active)
[9]
  outcome: inactive
[10]
  outcome: inactive
[11]
  AC50: 28.5 µM (active)

## CC1=C(C)S(=O)(=O)CCS1(=O)=O
[1]
  outcome: inactive
[2]
  outcome: inactive
[3]
  outcome: inactive
[4]
  outcome: inactive
[5]
  outcome: inactive
[6]
  outcome: inactive
[7]
  outcome: inactive
[8]
  outcome: inactive
[9]
  outcome: inactive
[10]
  outcome: inactive
[11]
  outcome: inactive
[14]
  outcome: inactive
[15]
  AC50: 172 µM (active)

## O=C(O)CN(CC(=O)O)CC(=O)O
[1]
  outcome: inactive
[2]
  outcome: inactive
[3]
  outcome: inactive
[4]
  outcome: inactive
[5]
  outcome: inactive
[6]
  outcome: inactive
[7]
  outcome: inactive
[8]
  outcome: inactive
[9]
  outcome: inactive
[10]
  outcome: inactive
[11]
  outcome: inactive
[14]
  AC50: 28.5 µM (active)
[15]
  outcome: inactive
[16]
  AC50: 28.8 µM (active)

## O=C(N[C@@H](c1ccccc1)[C@@H]1CCCCN1)c1cccc(C(F)(F)F)c1Cl
[1]
  AC50: 3.29 µM (active)
[2]
  outcome: inactive
[3]
  outcome: inactive
[4]
  AC50: 7.65 µM (active)
[5]
  AC50: 5 µM (active)
[6]
  outcome: inactive
[7]
  AC50: 5 µM (active)
[8]
  AC50: 9.12 µM (active)
[9]
  AC50: 1.99 µM (active)
[10]
  AC50: 9.13 µM (active)
[11]
  AC50: 5 µM (active)

## CN(C)C(=O)NC1(c2ccccc2)CCN(CC[C@@]2(c3ccc(F)c(F)c3)CN(C(=O)c3ccccc3)CCO2)CC1
[1]
  AC50: 4.34 µM (active)
[2]
  outcome: inactive
[3]
  outcome: inactive
[4]
  outcome: inactive
[5]
  outcome: inactive
[6]
  outcome: inactive
[7]
  outcome: inactive
[8]
  AC50: 5 µM (active)
[9]
  outcome: inactive
[10]
  AC50: 20 µM (active)
[11]
  outcome: inactive
